# Sm TGR block – qHTS Assay for the Inhibitors of Schistosoma Mansoni Peroxiredoxins. actives 3% (n = 360,000). AID 485364, 2010. Potency, µM (doses to about 114 µM), for the others: at the highest dose activity change, negative = inhibition, hits mostly inhibitors. Schistosoma mansoni thioredoxin glutathione reductase (TGR), Q962Y6. purified TGR, DTNB reduction, TNB absorbance 405 nm; also: % is scaled to controls: 0 for no effect and ±100 for the full control effect; nearly all actives have a fitted effect of over 60% in size
#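 Kinetic colorimetric format: TGR-catalysed, NADPH-driven DTNB reduction monitored via TNB absorbance. Enzyme dispensed at 20 nM; compound exposure 15 min at room temperature before reaction start.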
# SARS PLpro yeast – qHTS of Yeast-based Assay for SARS-CoV PLP. S. cerevisiae expressing SARS-CoV PLpro, growth rescue. Potency, µM (doses to about 32.9 µM), for inactives: top-dose activity, positive = growth rescue, actives largely listed as activators. actives 0.19% (n = 330,000); calls by dose curve; also: 0% is about no effect; nearly all actives have a fitted effect of over 55% in size
# RE007 growth inh – qHTS Assay for Inhibitors of the HIV-1 protein Vpr; S. pombe RE007 Vpr strain, BacTiter-Glo ATP luminescence, 24 h; Potency, µM (highest dose often 92.2 µM), for inactives: top-dose activity change, negative = less growth, most hits filed as inhibitors; actives 0.21% (n = 360,000); AID 651644, 2012; active = well fitted falling curve with a large enough effect; inconclusive = small, poorly fitted or top-dose-only effect; inactive = no such curve, though single readings can be large or run the other way; also: % is scaled to controls: 0 for no effect and ±100 for the full control effect; nearly all actives have a fitted effect of over 50% in size
#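 Fission yeast RE007 carrying one integrated HIV-1 vpr copy, seeded at OD 0.01 in PMG+AL medium with 23 nL pinned compound. Grown 24 h at 30 degrees; viability read by BacTiter-Glo luminescence after 5 min.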
# TbPYK inhibitor – qHTS of Trypanosoma Brucei Inhibitors; TbPYK enzyme, Kinase-Glo Plus ATP luminescence, 45 min; Potency, µM (series often up to 76.8 µM), inactives show top-dose activity, negative = inhibition, actives largely listed as inhibitors; actives 0.12% (n = 410,000); also: % is scaled to controls: 0 for no effect and ±100 for the full control effect; nearly all actives have a fitted effect of over 50% in size
#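 Readout: single end-point luminescence (Kinase-Glo Plus, 10 min). Reaction conditions were TbPYK/substrate plus 130 uM ADP, 45 min at RT, pH 7.2 TEA buffer. No-enzyme wells served as controls, and data were normalized before concentration-response fitting.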
# AmpC inh detg – qHTS Inhibitors of AmpC Beta-Lactamase (assay with detergent); actives 0.041% (n = 370,000); AmpC hydrolysis of nitrocefin, absorbance 480 nm, 0.01% Triton; Potency, µM (series often up to 114 µM), without a hit: at the highest dose activity change, negative = inhibition, usual class: inhibitors;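 also: 0% = no-compound wells and -100% = no-enzyme wells; nearly all actives have a fitted effect of over 25% in size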
# Target sequence (P00811 whole entry, looked up): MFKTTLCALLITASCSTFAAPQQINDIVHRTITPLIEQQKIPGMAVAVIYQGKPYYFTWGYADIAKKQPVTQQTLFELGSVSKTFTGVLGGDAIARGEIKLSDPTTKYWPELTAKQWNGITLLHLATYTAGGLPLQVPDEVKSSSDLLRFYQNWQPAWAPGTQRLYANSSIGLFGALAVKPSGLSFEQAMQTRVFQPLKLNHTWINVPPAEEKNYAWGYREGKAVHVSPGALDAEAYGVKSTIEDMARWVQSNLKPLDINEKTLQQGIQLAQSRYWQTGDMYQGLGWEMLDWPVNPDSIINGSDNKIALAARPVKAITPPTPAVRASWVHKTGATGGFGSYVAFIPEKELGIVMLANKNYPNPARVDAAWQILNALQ
#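 20 mM phosphate pH 7.0 + 0.01% (detergent screen) or 0.0001% Triton X-100; 5.3 nM AmpC reagent; cpd preinc 15 min RT; nitrocefin (800 uM stock) to start; A480 q20 s × 4 min; Activity was normalised to no-enzyme and no-compound control wells.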
# AmpC no deterg – qHTS Inhibitors of AmpC Beta-Lactamase (assay without detergent); P00811; AmpC nitrocefin hydrolysis, absorbance 480 nm, 0.0001% Triton; Potency, µM (series often up to 57.1 µM), for the others: at the highest dose activity change, negative = inhibition, most hits filed as inhibitors; actives 0.52% (n = 330,000); AID 485341, 2010;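 also: plate controls were no compound for no effect and no enzyme for full effect; nearly all actives have a fitted effect of over 20% in size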
#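 20 mM phosphate pH 7.0 + 0.01% (detergent screen) or 0.0001% Triton X-100; 5.3 nM AmpC reagent; cpd preinc 15 min RT; nitrocefin (800 uM stock) to start; A480 q20 s × 4 min; Activity was normalised to no-enzyme and no-compound control wells.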
# * hit, by the source's call; ? = inconclusive; / = no result given; [ ] = dose if it differs, or a comment. Hits are enriched below; roughly 3.3% of the tested compounds scored in any of these assays. Unless noted, calls follow the shape of the dose curve; as a rule, active = well fitted curve in the direction sought with a large enough effect; inconclusive = small, poorly fitted or top-dose-only effect, or another doubt; inactive = no such curve, though single readings can be large; an effect the other way counts as inactive or inconclusive. Potency is read from the fitted curve at half-maximal effect.
SMILES,Sm TGR block,SARS PLpro yeast,RE007 growth inh,TbPYK inhibitor,AmpC inh detg,AmpC no deterg
CCCS(=O)(=O)c1c(S(=O)(=O)CCC)c2cc(CC)ccn2c1C(=O)OC,3%,-8%,-9%,-5%,-13%,118%
CCOC(=O)c1ccc2ncc3c(-c4ccccc4)nn(-c4ccc(F)c(Cl)c4)c3c2c1,3%,/,/,6%,1%,/
Cc1cc(C)cc(NC(=O)CSc2ccc(-c3ccco3)nn2)c1,22µM*,-16%,14%,-14%,-1%,-15%
COc1cccc(-n2cc(C(=O)Oc3cccc(C(F)(F)F)c3)c3ccccc3c2=O)c1,9%,/,/,3%,-11%,/
Cc1cc(C)c2c(CC(=O)Nc3nnc(CC(C)C)s3)coc2c1,-2%,/,/,-18%,9%,/
CCCCc1ccc(NC(=O)CSCc2cc(=O)[nH][nH]2)cc1,-3%,5%,21%,0%,-1%,18µM*
CCCN1C(=O)S/C(=C/c2ccc(N3CCOCC3)o2)C1=O,1.4µM*,-4%,?,-22%,-12%,44%
COc1ccc(OC)c(/C=C/c2nc3ccccc3c(=O)n2-c2ccc(F)c(Cl)c2)c1,1%,/,/,-5%,2%,/
COc1cccc(CN2CCNC(=O)C2CC(=O)N(C)C2CCOCC2)c1 (stereo not drawn),?,-6%,8%,-1%,-5%,12%
CCn1cc(/C=C(\NC(=O)c2ccc(C)cc2)C(=O)NCCCn2ccnc2)c2ccccc21,-4%,/,/,-1%,-8%,/
CN(Cc1cnn(C)c1)C(=O)CC1C(=O)NCCN1Cc1cccc(Oc2ccccc2)c1 (stereo not drawn),40µM*,5%,6%,1%,1%,110%
Cc1ccccc1-c1nnc(CN2CCN(c3cccc(C)c3C)CC2)o1,3%,/,/,-8%,2%,/
COc1ccc(NC(=O)CSC2=Nc3ccccc3C3=NC(CC(=O)NCc4ccco4)C(=O)N23)cc1 (stereo not drawn),-13%,/,/,0%,-3%,/
COc1ccccc1CNC(=O)CCn1c(=O)c2ccccc2n(CC(=O)Nc2cc(Cl)ccc2C)c1=O,0%,/,/,3%,19%,/
CCOc1ccc(CNC(=O)CCS(=O)(=O)c2cc3c4c(c2)CCN4C(=O)CC3)cc1,1%,/,/,-4%,3%,/
Nc1nonc1-c1nc2ccccc2n1CC(=O)Nc1cccc(C(F)(F)F)c1,2%,/,/,-3%,20%,/
COc1cc(CN2CCN(C(=O)c3cccc4ccccc34)CC2)cc(OC)c1O,6.3µM*,-1%,-8%,-7%,-10%,12%
O=C(CSc1nc(-c2ccc(F)cc2)nc2c1Cc1ccccc1O2)Nc1ccc(C(=O)O)cc1,-22%,1%,-19%,-5%,63µM*,-32%
C=CCOc1c(OC)cc(/C=N/Nc2cccc(C(=O)O)c2)c(Br)c1Br,56µM*,-29%,/,-17%,1%,-32%
O=P(c1ccccc1)(c1nc2ccccc2s1)N1CCOCC1 (stereo not drawn),50µM*,1%,7%,-1%,-2%,-7%
Cc1ccc(S(=O)(=O)C2(C(=O)Nc3cccc(F)c3)CC2)cc1,1%,1%,5%,0%,?,2.8µM*
CN(C)S(=O)(=O)N(CC(=O)NCCSCc1cccc(Cl)c1)c1ccccc1,2%,/,/,-3%,19%,/
CCCCC/C=C\C/C=C\C/C=C\C/C=C\CCCC(=O)O,18µM*,/,/,/,-21%,144%
Cc1cccc(CNC(=O)c2ccc(Cn3c(=O)c4cccn4c4cccnc43)cc2)c1,4%,/,/,-4%,-8%,/
Cc1oc2ncnc(N3CCOCC3)c2c1C(=O)Nc1ccc(Br)cc1F,-9%,/,/,-10%,3%,/
SMILES,Sm TGR block,SARS PLpro yeast,RE007 growth inh,TbPYK inhibitor,AmpC inh detg,AmpC no deterg
CN(Cc1ccccn1)C(=O)CC1C(=O)NCCN1Cc1ccc(F)cc1Cl (stereo not drawn),45µM*,-6%,-4%,-1%,3%,27%
Cc1oc(-c2ccc(Cl)cc2)nc1CN1CCCC(C(=O)NCCCN2CCOCC2)C1 (stereo not drawn),79µM*,-9%,1%,1%,3%,95%
O=C(C1=C(O)C(=O)N(CCN2CCOCC2)C1c1ccc(F)cc1)c1cc2ccccc2o1 (stereo not drawn),28µM*,18%,-10%,0%,5%,-1%
O=C(c1cc2ccccc2o1)N(Cc1ccco1)Cc1cccs1,32µM*,/,-8%,3%,?,-37%
C=CCN1C(=O)C(Cc2ccc(OC)cc2)S/C1=N/N=C/c1ccco1 (stereo not drawn),40µM*,-3%,-4%,-6%,0%,-2%
CCN(CC)C(=O)Nc1ccc(OC[C@H](O)CNC(C)(C)C)c(C(C)=O)c1,/,/,/,-8%,/,/
O=C(CCS(=O)(=O)c1ccc(Br)cc1)Nc1cc(F)ccc1F,13µM*,-6%,0%,-8%,0%,-22%
COc1ccc(NC(=O)C2CCN(S(=O)(=O)c3cn(C)cn3)CC2)cc1Cl,8%,/,/,6%,19%,/
COc1ccc(N(C(=O)c2cccc(C)c2)S(=O)(=O)c2ccc3c(c2)n(C)c(=O)n3C)cc1,4%,/,/,-9%,19%,/
O=C(NC1=C(Nc2ccc(F)cc2)C(=O)c2ccccc2C1=O)c1ccc(Cl)cc1,22µM*,-41%,?,-10%,1%,-30%
CCOc1ccc(C(=O)NCCn2cc(SCC(=O)Nc3cc(C)on3)c3ccccc32)cc1,0%,-2%,-4%,-7%,-5%,-19%
Cc1ccc(-c2onc(C)c2C)cc1S(=O)(=O)NC1CCC(C)CC1 (stereo not drawn),8%,/,/,2%,4%,/
O=C1NC(=O)N(Cc2ccc(F)cc2)C(=O)/C1=C\c1ccc([N+](=O)[O-])s1,2.2µM*,1%,?,?,-6%,11µM*
CCc1ccc(S(=O)(=O)c2nnn3c2nc(N2CCOCC2)c2sccc23)cc1,0%,/,/,1%,-7%,/
O=C(Cn1ccc(C(F)(F)F)n1)Nc1ccc(S(=O)(=O)NCc2ccco2)cc1,45µM*,-1%,-9%,4%,-13%,-31%
CCCCSc1nc(-c2ccc(OC)cc2)ccc1C#N,3%,/,/,6%,-4%,/
COc1cccc(-c2nc(CS(=O)(=O)CC(=O)Nc3cc(OC)ccc3OC)c(C)o2)c1,50µM*,?,8%,5%,-1%,60%
O=[N+]([O-])c1cc(S(=O)(=O)/N=C(/c2ccccc2)N2CCOCC2)ccc1Cl,45µM*,1%,-12%,1%,3%,10%
Cc1ccc(-c2noc(C3CCCN(S(=O)(=O)c4ccc5ccccc5c4)C3)n2)o1 (stereo not drawn),40µM*,-7%,-11%,5%,?,-18%

# Source: PubChem BioAssay
